# Test results reported in the supplement of paper PMC10849652.
# About 8,800 targets were measured; listed, in parts, are those with a hit and a random draw of the rest. About 0.5% of all pairs of compound and target were hits. Values without a mark were called inactive.
# Experiments:
# Assay in all cases: log2 fold change, soluble protein after heating vs DMSO (PISA); higher = thermal stabilisation; K562 lysate, 10 uM; active = over 0.2 and 3.5 SD of the protein, either way, in both replicates (recomputed)
# vemurafenib = compound: CCCS(=O)(=O)Nc1ccc(F)c(C(=O)c2c[nH]c3ncc(-c4ccc(Cl)cc4)cc23)c1F [vemurafenib]
# Procedure, shortened: (§1)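 Dounce homogenisation of K562 pellets in PBS pH 7.4 with 1 mM MgCl2 produced a crude extract, used at 1 mg/mL protein. Exposure to 10 μM compound lasted 30 min, and aliquots were then heated for 3 min across 48°C-58°C, pooled and brought to 0.5% NP-40 at 4°C. The supernatant after 21,000xg for 90 min was quantified by TMTpro 16plex LC-MS/MS with channel sums equalised. Duplicate values are given as log-two fold change in thermal stability relative to solvent controls.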
# [1] = compound: CCCS(=O)(=O)Nc1ccc(F)c(C(=O)c2c[nH]c3ncc(Cl)cc23)c1F
# Procedure, shortened: as §1
# barasertib = compound: CCN(CCCOc1ccc2c(Nc3cc(CC(=O)Nc4cccc(F)c4)[nH]n3)ncnc2c1)CCOP(=O)(O)O [barasertib]
# Procedure, shortened: as §1
# [2] = compound: CC[C@@H]1C(=O)N(C)c2cnc(Nc3ccc(C(=O)NC4CCN(C)CC4)cc3OC)nc2N1C1CCCC1
# Procedure, shortened: as §1
# volasertib = compound: CC[C@@H]1C(=O)N(C)c2cnc(Nc3ccc(C(=O)N[C@H]4CC[C@H](N5CCN(CC6CC6)CC5)CC4)cc3OC)nc2N1C(C)C [volasertib]
# Procedure, shortened: as §1
# [3] = compound: CCn1c(C(=O)N(C2CC2)C2CC2)cc2c3c(ncn3C)c(Nc3cc(C)n(C)n3)nc21
# Procedure, shortened: as §1
# [4] = compound: CCn1cc(-c2ccnc3[nH]c(-c4cccc(CN(C)C)c4)cc23)c(-c2ccc(NC(=O)N(C)C)cc2)n1
# Procedure, shortened: as §1
# [5] = compound: CN1CCC(CNc2ccc3ncc(-c4cccc(OC(F)(F)F)c4)n3n2)CC1
# Procedure, shortened: as §1
# saracatinib = compound: CN1CCN(CCOc2cc(OC3CCOCC3)c3c(Nc4c(Cl)ccc5c4OCO5)ncnc3c2)CC1 [saracatinib]
# Procedure, shortened: as §1
# sotrastaurin = compound: CN1CCN(c2nc(C3=C(c4c[nH]c5ccccc45)C(=O)NC3=O)c3ccccc3n2)CC1 [sotrastaurin]
# Procedure, shortened: as §1
# UniProt Q96NC0, sequence (Q96NC0 whole entry, looked up): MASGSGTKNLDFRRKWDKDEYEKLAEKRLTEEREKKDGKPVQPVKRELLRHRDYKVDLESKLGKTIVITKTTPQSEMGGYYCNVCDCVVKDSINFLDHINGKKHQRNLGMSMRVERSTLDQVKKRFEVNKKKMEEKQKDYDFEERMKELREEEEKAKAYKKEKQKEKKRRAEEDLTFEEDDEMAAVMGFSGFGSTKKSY
# UniProt P22695, sequence (P22695 whole entry, looked up): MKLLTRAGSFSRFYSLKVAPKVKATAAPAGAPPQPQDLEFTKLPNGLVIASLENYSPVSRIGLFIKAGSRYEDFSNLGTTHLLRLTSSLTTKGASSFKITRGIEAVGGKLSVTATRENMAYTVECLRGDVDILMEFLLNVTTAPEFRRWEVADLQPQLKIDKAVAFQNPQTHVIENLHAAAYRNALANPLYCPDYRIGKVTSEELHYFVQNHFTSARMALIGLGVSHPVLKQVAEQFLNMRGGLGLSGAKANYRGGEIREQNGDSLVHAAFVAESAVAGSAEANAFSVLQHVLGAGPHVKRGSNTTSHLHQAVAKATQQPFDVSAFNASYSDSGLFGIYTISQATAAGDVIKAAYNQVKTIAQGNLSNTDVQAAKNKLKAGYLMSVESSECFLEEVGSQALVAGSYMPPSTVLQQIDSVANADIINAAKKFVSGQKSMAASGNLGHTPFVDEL
# UniProt O43149, sequence (O43149 whole entry, looked up): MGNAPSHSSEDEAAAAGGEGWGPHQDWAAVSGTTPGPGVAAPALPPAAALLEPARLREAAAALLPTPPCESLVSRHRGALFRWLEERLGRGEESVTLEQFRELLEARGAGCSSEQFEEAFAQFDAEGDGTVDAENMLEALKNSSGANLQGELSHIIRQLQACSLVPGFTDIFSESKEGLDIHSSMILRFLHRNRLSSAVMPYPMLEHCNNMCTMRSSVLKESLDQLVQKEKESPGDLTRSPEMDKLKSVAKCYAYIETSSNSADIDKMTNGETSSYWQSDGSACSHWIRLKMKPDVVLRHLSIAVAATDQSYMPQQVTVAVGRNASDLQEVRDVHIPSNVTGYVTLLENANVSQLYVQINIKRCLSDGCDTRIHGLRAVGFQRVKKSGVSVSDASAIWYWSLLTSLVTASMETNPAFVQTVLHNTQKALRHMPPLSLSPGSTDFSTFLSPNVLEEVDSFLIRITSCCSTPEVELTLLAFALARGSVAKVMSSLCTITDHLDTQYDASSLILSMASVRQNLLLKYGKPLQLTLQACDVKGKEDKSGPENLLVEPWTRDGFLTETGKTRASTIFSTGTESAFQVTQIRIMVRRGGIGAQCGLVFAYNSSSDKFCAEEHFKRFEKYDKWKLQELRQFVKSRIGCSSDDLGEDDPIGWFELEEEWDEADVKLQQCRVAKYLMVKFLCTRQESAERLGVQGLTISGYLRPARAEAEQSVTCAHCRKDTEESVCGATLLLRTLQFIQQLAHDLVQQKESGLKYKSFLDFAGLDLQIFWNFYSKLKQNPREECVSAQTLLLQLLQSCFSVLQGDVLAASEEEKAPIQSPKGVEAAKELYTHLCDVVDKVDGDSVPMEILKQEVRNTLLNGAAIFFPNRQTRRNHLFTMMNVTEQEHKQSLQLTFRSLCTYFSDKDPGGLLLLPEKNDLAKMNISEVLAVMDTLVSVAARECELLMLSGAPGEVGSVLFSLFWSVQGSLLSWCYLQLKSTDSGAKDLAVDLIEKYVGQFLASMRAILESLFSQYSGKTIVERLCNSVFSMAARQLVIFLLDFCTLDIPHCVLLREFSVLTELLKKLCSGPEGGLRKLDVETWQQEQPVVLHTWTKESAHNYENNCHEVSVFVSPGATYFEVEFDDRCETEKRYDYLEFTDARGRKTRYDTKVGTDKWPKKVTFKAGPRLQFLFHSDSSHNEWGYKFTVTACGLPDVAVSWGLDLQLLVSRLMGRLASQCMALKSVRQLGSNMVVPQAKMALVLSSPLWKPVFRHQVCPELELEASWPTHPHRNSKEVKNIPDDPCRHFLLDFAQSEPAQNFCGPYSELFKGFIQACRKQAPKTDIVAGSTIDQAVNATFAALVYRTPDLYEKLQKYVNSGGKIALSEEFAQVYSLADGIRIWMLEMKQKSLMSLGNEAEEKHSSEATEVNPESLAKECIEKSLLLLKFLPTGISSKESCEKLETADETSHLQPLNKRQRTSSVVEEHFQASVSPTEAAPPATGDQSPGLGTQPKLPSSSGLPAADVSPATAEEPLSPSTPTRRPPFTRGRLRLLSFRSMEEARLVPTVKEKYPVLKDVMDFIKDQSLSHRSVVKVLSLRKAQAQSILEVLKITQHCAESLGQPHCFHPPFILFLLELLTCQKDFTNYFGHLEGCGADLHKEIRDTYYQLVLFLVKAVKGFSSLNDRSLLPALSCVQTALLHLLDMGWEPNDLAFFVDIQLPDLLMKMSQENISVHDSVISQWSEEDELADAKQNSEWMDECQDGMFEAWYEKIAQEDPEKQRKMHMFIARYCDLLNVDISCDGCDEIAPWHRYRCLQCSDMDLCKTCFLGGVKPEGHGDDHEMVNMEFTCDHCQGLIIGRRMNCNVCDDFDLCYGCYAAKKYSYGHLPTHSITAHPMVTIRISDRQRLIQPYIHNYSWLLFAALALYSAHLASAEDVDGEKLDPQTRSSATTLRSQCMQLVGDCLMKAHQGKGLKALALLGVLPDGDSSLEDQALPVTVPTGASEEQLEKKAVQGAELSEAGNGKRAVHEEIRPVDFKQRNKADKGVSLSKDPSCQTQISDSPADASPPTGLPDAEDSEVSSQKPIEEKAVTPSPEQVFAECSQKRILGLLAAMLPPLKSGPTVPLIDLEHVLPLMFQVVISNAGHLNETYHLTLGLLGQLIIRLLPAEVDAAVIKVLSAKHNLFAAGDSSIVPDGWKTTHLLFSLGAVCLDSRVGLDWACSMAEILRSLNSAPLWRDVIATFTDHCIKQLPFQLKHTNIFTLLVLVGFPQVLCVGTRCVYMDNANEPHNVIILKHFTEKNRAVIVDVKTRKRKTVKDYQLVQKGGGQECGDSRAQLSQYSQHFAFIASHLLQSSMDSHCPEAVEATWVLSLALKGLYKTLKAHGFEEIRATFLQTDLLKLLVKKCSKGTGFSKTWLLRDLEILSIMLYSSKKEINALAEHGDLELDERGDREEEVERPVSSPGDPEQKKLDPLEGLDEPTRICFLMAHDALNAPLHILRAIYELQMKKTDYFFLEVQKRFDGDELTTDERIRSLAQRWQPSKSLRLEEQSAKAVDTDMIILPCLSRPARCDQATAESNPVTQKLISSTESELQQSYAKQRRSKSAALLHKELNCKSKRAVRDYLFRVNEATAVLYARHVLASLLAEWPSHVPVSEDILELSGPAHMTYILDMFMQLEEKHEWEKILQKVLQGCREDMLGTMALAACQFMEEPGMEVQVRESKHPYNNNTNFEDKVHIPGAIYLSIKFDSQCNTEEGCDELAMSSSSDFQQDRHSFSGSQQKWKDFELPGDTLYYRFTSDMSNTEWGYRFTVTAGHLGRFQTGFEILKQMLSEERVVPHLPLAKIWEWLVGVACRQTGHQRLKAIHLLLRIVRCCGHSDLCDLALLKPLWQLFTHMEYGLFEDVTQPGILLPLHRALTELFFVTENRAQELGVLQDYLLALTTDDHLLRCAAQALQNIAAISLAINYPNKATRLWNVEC
# UniProt Q9HAV4, sequence (Q9HAV4 whole entry, looked up): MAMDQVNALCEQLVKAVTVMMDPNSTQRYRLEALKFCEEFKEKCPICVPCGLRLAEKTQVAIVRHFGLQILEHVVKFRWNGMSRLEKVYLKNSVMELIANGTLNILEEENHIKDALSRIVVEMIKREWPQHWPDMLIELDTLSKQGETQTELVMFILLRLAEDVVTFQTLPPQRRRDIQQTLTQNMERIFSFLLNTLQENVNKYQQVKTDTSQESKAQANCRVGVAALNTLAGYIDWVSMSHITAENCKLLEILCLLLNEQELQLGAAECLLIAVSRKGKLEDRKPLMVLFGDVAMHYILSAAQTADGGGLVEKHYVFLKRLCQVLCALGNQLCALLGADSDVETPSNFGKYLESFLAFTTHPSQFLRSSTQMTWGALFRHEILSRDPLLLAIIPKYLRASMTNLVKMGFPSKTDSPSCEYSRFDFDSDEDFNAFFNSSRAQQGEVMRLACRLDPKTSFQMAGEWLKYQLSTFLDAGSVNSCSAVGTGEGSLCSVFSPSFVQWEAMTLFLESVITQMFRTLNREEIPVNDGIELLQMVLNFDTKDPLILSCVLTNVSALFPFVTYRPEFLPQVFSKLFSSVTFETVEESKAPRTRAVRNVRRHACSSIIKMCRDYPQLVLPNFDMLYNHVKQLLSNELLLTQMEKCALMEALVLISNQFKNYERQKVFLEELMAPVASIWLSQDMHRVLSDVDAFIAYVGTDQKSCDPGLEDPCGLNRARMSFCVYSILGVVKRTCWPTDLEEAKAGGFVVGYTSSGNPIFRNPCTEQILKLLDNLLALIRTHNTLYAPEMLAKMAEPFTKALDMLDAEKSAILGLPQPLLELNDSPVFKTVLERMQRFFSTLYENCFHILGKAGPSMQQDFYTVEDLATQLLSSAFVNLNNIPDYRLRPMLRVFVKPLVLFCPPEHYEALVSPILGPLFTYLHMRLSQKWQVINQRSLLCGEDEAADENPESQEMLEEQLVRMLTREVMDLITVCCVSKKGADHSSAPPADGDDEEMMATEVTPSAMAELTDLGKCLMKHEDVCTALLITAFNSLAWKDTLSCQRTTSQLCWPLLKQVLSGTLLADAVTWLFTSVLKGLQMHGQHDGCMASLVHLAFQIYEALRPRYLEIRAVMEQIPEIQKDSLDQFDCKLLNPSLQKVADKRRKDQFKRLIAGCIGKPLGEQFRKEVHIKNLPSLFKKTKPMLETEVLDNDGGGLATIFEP
# UniProt Q9BRT2, sequence (Q9BRT2 whole entry, looked up): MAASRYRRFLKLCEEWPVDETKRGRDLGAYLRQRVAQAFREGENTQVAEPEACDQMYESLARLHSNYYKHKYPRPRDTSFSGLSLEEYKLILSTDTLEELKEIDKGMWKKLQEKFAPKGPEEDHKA
# UniProt P63027, sequence (P63027 whole entry, looked up): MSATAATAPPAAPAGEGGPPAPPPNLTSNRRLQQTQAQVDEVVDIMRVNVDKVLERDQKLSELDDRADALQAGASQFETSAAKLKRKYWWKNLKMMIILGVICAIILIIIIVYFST
Target,log2 fold change (vemurafenib),log2 fold change [1],log2 fold change (barasertib),log2 fold change [2],log2 fold change (volasertib),log2 fold change [3],log2 fold change [4],log2 fold change [5],log2 fold change (saracatinib),log2 fold change (sotrastaurin)
VAC14 (UniProt Q08AM6),-0.002,0.008,0.021,-0.021,-0.02,0.013,-0.032,0.007,0.007,0
USP48 isoform 8 (UniProt Q86UV5),-0.002,0.036,0.002,-0.013,-0.043,0.007,-0.011,-0.032,-0.004,0.031
VPS37B (UniProt Q9H9H4),-0.001,0.003,-0.012,0.047,-0.011,0.005,-0.018,0.04,0.048,0.01
VAMP2 (UniProt P63027),0.002,-0.027,0.012,-0.286 (active),0.009,0.02,0.057,0.091,0.033,-0.028
UNC45A (UniProt Q9H3U1),0.013,0.012,0.018,-0.022,-0.039,0.025,0.02,-0.081,0.017,-0.001
UXT isoform 2 (UniProt Q9UBK9),-0.023,0,0.056,0.321 (active),-0.004,-0.088,-0.05,0.032,0.053,0.001
VARS (UniProt P26640),0.028,0.007,0.036,-0.077,-0.082,0.04,-0.014,-0.039,-0.001,0.03
UPF3B (UniProt Q9BZI7),0.027,0.01,-0.006,0.026,0.004,-0.019,-0.231 (active),0.031,0.005,-0.019
WDR62 isoform 4 (UniProt O43379),0.004,0.065,0.031,-0.063,0,0.003,-0.009,-0.044,0.04,0.031
ZNF593 (UniProt O00488),0.001,0.037,-0.026,-0.174,-0.034,0.078,-0.012,0.016,-0.012,-0.105
UQCC2 (UniProt Q9BRT2),-0.074,0.005,-0.039,-0.013,0.039,-0.039,0.287 (active),-0.086,-0.04,-0.083
WRN (UniProt Q14191),-0.032,-0.065,0.026,-0.032,0.007,0.053,-0.052,0.022,0.008,0.031
UQCRC2 (UniProt P22695),-0.016,0.01,-0.018,0.026,0.01,-0.015,0.034,-0.003,0.002,-0.02
VAV1 (UniProt P15498),0.032,-0.017,0.022,-0.041,-0.002,-0.041,-0.114,0.035,-0.011,-0.021
ZNF318 (UniProt Q5VUA4),0.089,0.025,0.077,0.025,0.011,-0.007,0.086,-0.033,0.079,0.047
YEATS4 (UniProt O95619),-0.032,0.003,0.05,0.045,-0.028,0.014,0.746 (active),0,0.031,0.022
ZC2HC1A (UniProt Q96GY0),0.13,-0.032,0.078,0.086,0.031,0.035,-0.057,0.117,-0.011,0.016
WDR24 (UniProt Q96S15),0.083,-0.036,0.129,-0.055,-0.035,0.047,-0.026,0.043,0.078,0.082
YRDC (UniProt Q86U90),0.03,0.093,0.019,0.04,-0.005,-0.045,-0.019,0.089,-0.043,-0.002
XPOT (UniProt O43592),-0.023,0.014,0.011,-0.097,-0.047,0.036,-0.065,-0.001,-0.005,0.002
ZZEF1 (UniProt O43149),-0.013,0.012,0.051,-0.015,-0.028,-0.006,-0.116,0.029,0.036,0.01
XPO5 (UniProt Q9HAV4),-0.006,0.005,0.022,-0.028,-0.062,0.027,-0.043,-0.041,0.011,0.007
WRNIP1 (UniProt Q96S55),0.036,0.042,0.064,-0.114,-0.128,0.014,-0.026,0.03,-0.006,0.042
ZNF609 (UniProt O15014),0.165,0.033,0.027,0.011,0.005,0.022,-0.014,0.064,0.004,0.013
XPO1 (UniProt O14980),0.015,0.005,0.023,-0.055,-0.026,0.013,-0.05,0.019,0.033,0.022
ZDHHC18 (UniProt Q9NUE0),0.043,0.026,0.016,-0.019,-0.052,-0.068,-0.138,0.085,0.036,0.04
VTN (UniProt P04004),0.029,0.058,0.043,0.063,-0.001,0.011,-0.615 (active),0.289,0.075,-0.012
VASP (UniProt P50552),-0.012,-0.011,-0.069,-0.022,-0.008,0.009,0.006,-0.009,0.007,-0.004
VPS41 (UniProt P49754),-0.018,-0.016,0.085,0.005,-0.078,0.06,0.074,-0.054,0.002,0.058
ZMAT2 (UniProt Q96NC0),-0.015,0,-0.041,0.062,0.039,-0.026,-0.034,0.087,0.017,-0.036
